Experimental data as given in PubChem BioAssay AID720706 (Broad Institute, 2013).
Among all 350,000 compounds or so, about 5,500 (1.6%) were called active.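 How the source made its calls: active means significant combined selectivity score with lowered wild-type GFP, culture density cut under 30%, mutant RFP and density less affected; inactive means any of these conditions unmet.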 The list comes from a sample in which actives are over-represented; it also holds similar structures and randomly drawn compounds.

Assay: reduced GFP signal of wild-type E. coli, primary screen, bacterial rRNA inhibitor project, GFP/RFP fluorescence, OD600, single point (AID 720706)
Conditions: E. coli WT GFP vs humanized-ribosome RFP mutants, 24 h; GFP signal change (wild-type ribosome): stronger effect = lower value, DMSO median 0, no signal -100; OD600 change: measured here: OD600 growth, DMSO median 0, no signal -100; RFP signal change: measured here: RFP humanized mutant strains, DMSO median 0, no signal -100, concentration not given here

SMILES	GFP signal change (wild-type ribosome)	OD600 change	RFP signal change
S=C(NCc1cccnc1)Nc1ccc(Cl)cc1Cl	-27.1% (active)	-3.2%	-7.63%
CC1(C(=O)NCc2ccco2)Cc2c(-c3ccc4c(c3)OCO4)ccnc2O1 (configuration not stated)	10.2% (inactive)	0.265%	-2.19%
CCOc1ccc2nc(N(CCN(C)C)C(=O)c3ccc4ccccc4c3)sc2c1	-29.3% (active)	-1.85%	4.17%
Cc1ccccc1-c1ccc([C@H]2[C@H](CO)N3C(=O)CN(C(=O)c4cccnc4)C[C@@H]23)cc1	-0.83% (inactive)	-6.48%	5.21%
Cc1ccc(/C(N)=N/OC(=O)COc2ccc(Cl)c(C)c2)cc1	6.91% (inactive)	1.73%	-7.27%
Cc1noc(C)c1NC(=O)Nc1ccc2c(c1)C(=O)N([C@@H](C)CO)C[C@H](C)[C@@H](CN(C)C(=O)C1CCCCC1)OCCCC[C@@H](C)O2	1.51% (inactive)	8.89%	-0.802%
CCNC(=O)[C@@H]1[C@@H](CO)[C@@H]2Cn3c(ccc(C4=CCCCC4)c3=O)[C@@H]2N1Cc1ccccc1F	1.16% (inactive)	-2.39%	5.54%
CCc1ccccc1OCC(=O)Nc1ccc2c(c1)OCCO2	-18.9% (inactive)	-29.9%	1.18%
C[C@H](CO)N1C[C@H](C)[C@@H](CN(C)Cc2ccc3c(c2)OCO3)OCCCC[C@H](C)Oc2ccc(NC(=O)Nc3ccc(C(F)(F)F)cc3)cc2C1=O	7.88% (inactive)	-5.08%	3.82%
CC(C)NC(=O)Nc1ccc2c(c1)C(=O)N([C@@H](C)CO)C[C@H](C)[C@@H](CN(C)Cc1ccc(C(=O)O)cc1)OCCCC[C@H](C)O2	-0.801% (inactive)	3.15%	-0.195%
O=C(C[C@@H]1C[C@H]2c3cc(NS(=O)(=O)c4ccc(F)cc4)ccc3O[C@H]2[C@H](CO)O1)NC1CCCC1	-1.46% (inactive)	-4.87%	-0.359%
COc1ccc(CN2CCN(Cc3ccc(OC)c(OC)c3OC)CC2)cc1	13.2% (inactive)	19.1%	-0.244%
COc1ccccc1CNC(=O)C[C@@H]1C[C@H]2c3cc(NC(=O)CN(C)C)ccc3O[C@H]2[C@@H](CO)O1	0.305% (inactive)	-4.08%	-3.75%
COC(=O)[C@@H]1[C@@H](CO)[C@@H]2Cn3c(ccc(-c4ccccc4F)c3=O)[C@@H]2N1CC1CCOCC1	1.95% (inactive)	-6.47%	6.87%
N#C[C@@H]1[C@H](c2ccc(-c3cccnc3)cc2)[C@H](CO)N1C(=O)C1CC1	1.69% (inactive)	-1.23%	1.92%
CCOc1ccccc1CNS(=O)(=O)c1cc(-c2cc(C)no2)ccc1C	-6.17% (inactive)	-29.1%	-15.4%
O=C(NCC[C@@H]1CC[C@@H](NC(=O)C2CCCC2)[C@H](CO)O1)c1cnccn1	3.79% (inactive)	7.83%	-1.44%
O=C(C1CCC1)N1CC(=O)N2[C@@H](CO)[C@@H](c3ccc(C#Cc4cccc(F)c4)cc3)[C@@H]2C1	-59.7% (inactive)	-79.3%	-12.2%
O=[N+]([O-])c1cc(Br)c(O)c(/C=N/Nc2nc3ccccc3s2)c1	-26.6% (active)	-18.1%	3.75%
O=C(C1CC1)N1CCCCN2[C@H](CO)[C@H](c3ccc(-c4cccc(F)c4)cc3)[C@H]2C1	-6.45% (inactive)	-8.76%	3.12%

SMILES	GFP signal change (wild-type ribosome)	OD600 change	RFP signal change
CC(NC(=O)Nc1ccc2c(c1)OCO2)c1ccncc1 (configuration not stated)	13.1% (inactive)	4.68%	1.46%
CNC[C@@H]1Oc2c(NC(=O)Nc3ccc(F)cc3)cccc2C(=O)N([C@@H](C)CO)C[C@@H]1C	0.51% (inactive)	5.77%	-0.32%
O=C(O)c1ccccc1-c1ccccc1C(=O)NCCc1ccccc1	7.6% (inactive)	2.74%	2.49%
S=C(Nc1ccc(Cl)cc1Cl)N1CCCC1	-29.6% (active)	3.51%	-5.19%
COc1ccc(/C=C/C(=O)Nc2ccc(C34CC5CC(CC(O)(C5)C3)C4)cc2)cc1OC	-3.43% (inactive)	-9.24%	7.24%
CC(C)NC(=O)Nc1cccc2c1O[C@@H](CN(C)C(=O)NC(C)C)[C@@H](C)CN(C)C2=O	-0.63% (inactive)	-5.7%	-0.789%
CCCC#Cc1cnc2c(c1)C(=O)N([C@H](C)CO)C[C@@H](C)[C@@H](CN(C)C(=O)Nc1ccccc1OC)O2	4.88% (inactive)	7.2%	-1.58%
CC(=O)Nc1ccc(CNc2nc(NCCN(C)C)nc3cc(-c4ccccc4)sc23)cc1	-20.5% (active)	-5.3%	1.68%
COc1cccc(C(=O)c2cc3ccc(O)cc3oc2=O)c1	-30.5% (active)	-15%	1.31%
COc1ccc(NC(=O)CN(Cc2ccccc2)S(C)(=O)=O)cc1OC	7.38% (inactive)	3.04%	2.82%
Cc1ccc(NC(=O)Nc2cc(-c3ccccc3)nn2C)cc1Cl	-40.1% (active)	5.55%	-13.4%
CN1CCCCN2[C@H](CO)[C@H](c3ccc(-c4ccc(F)cc4)cc3)[C@@H]2C1	3.95% (inactive)	2.06%	-2.51%
CC(=O)N(C)C[C@@H]1Oc2ccc(N)cc2CC(=O)N(C)C[C@H]1C	1.8% (inactive)	0.888%	-1%
COc1ccc(C(=O)CC(=O)c2ccc(C)cc2)c(O)c1	-49% (inactive)	-75.2%	-24.9%
COc1ccc(SSc2ccc(OC)cc2C(=O)O)c(C(=O)O)c1	11.9% (inactive)	11.8%	-2.19%
CCOC(=O)C1=C(c2ccccc2)NC(=S)NC1c1ccc(Cl)cc1 (configuration not stated)	-8.35% (inactive)	-7.99%	-0.819%
C[C@@H]1CN([C@H](C)CO)C(=O)c2cc(-c3cccc(F)c3)cnc2O[C@@H]1CN(C)C	2.27% (inactive)	6.45%	-2.92%
COc1cccc(-c2ccc([C@H]3[C@H](CO)N4CCCCN(S(=O)(=O)c5cccs5)C[C@@H]34)cc2)c1	-0.886% (inactive)	-0.41%	0.565%
CO[C@H]1CN(C)C(=O)c2cc(NC(=O)c3cnccn3)ccc2OC[C@@H](C)N(CC2CC2)C[C@@H]1C	1.98% (inactive)	-3.03%	-2.31%
